This is part of a sample that, as a whole, favours compounds with a hit. Of some 83,000 tested, about 20% had one in any assay.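 Cells were grown in 96-well plates and exposed to the test compound at a single concentration for 48 hours; results are reported as percent growth, with values below 10 considered active.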 A number with no mark means an inactive call. Activity calls are given as the source filed them.
What was measured:
Assay in all cases: NCI-60 one-dose screen, 48 h (100 = growth as untreated, 0 = no growth, -100 = all killed)
NCI-H226 lung = details: 10 µM
NCI-H322M lung = details: 10 µM
HOP-62 NSCLC = details: 10 µM
NCI-H460 lung = details: 10 µM
A549/ATCC NSCLC = details: 10 µM
COLO 205 colon = details: 10 µM
DU-145 prostate = details: 10 µM
K-562 leukemia = details: 10 µM
SF-539 CNS = details: 10 µM
M14 melanoma = details: 10 µM
HCT-15 colon = details: 10 µM
HT29 colon = details: 10 µM
SNB-75 CNS = details: 10 µM
U251 CNS = details: 10 µM
LOX IMVI melanoma = details: 10 µM
MOLT-4 leukemia = details: 10 µM
SR leukemia = details: 10 µM
RPMI-8226 leukemia = details: 10 µM
SK-OV-3 ovarian = details: 10 µM
MDA-MB-468 breast = details: 10 µM unless noted

| SMILES | growth (NCI-H226 lung) | growth (NCI-H322M lung) | growth (HOP-62 NSCLC) | growth (NCI-H460 lung) | growth (A549/ATCC NSCLC) | growth (COLO 205 colon) | growth (DU-145 prostate) | growth (K-562 leukemia) | growth (SF-539 CNS) | growth (M14 melanoma) | growth (HCT-15 colon) | growth (HT29 colon) | growth (SNB-75 CNS) | growth (U251 CNS) | growth (LOX IMVI melanoma) | growth (MOLT-4 leukemia) | growth (SR leukemia) | growth (RPMI-8226 leukemia) | growth (SK-OV-3 ovarian) | growth (MDA-MB-468 breast) |
| --- | --- | --- | --- | --- | --- | --- | --- | --- | --- | --- | --- | --- | --- | --- | --- | --- | --- | --- | --- | --- |
| COC(=O)CNC(=O)COc1c(OC)c(OC)cc2oc(-c3cccc(C(=O)Nc4ccc(Cl)cc4)c3)cc(=O)c12 | -51.4% (active) | 76.6% | -34.4% (active) | 12.6% | 75.4% | 31% | 33.6% | 50% | 16% | 7.29% (active) | 67.7% | 58.4% | 85.1% | 11.7% | -33.2% (active) | 88.6% | 61.2% | 53.7% | 82.2% | 94.6% |
| Nc1nnc(-c2c[nH]c3ncc(Br)cc23)c(-c2c[nH]c3ccc(Br)cc23)n1 | 35.8% | 63% | 44.5% | 26.5% | 48.7% | 0.336% (active) | 32.5% | 15.2% | 19.9% | 34.5% | 31.7% | 30.9% | 43.4% | 38.3% | 37.6% | 5.25% (active) | 6.57% (active) | 10.9% | 66.6% | 8.52% (active) |
| O=[N+]([O-])c1cccc(-c2nnc3c(/C=C/c4ccccc4O)nc4ccccc4n23)c1 | 33.1% | 55.8% | 52.8% | 28.8% | 57.8% | 41.3% | 63% | 24.1% | 46.2% | 29.8% | 52.5% | 48.6% | 102% | 76.7% | 56.1% | 38.7% | 51.8% | 54.9% | 75.7% | 52% |
| COc1cc(C2CC(c3ccccc3)=Nc3c(N)nc(N)nc3N2)ccc1Oc1nc(NCCO)nc(N2CCOCC2)n1 (centres undefined) | 92.5% | 90.6% | 106% | 110% | 107% | 112% | 115% | 91.3% | 97.5% | 104% | 99.4% | 112% | 84.3% | 98.1% | 107% | 91.3% | 66% | 104% | 115% | 88% |
| COc1cc(Nc2nc(O)c(/C=C3\C=Nc4ccccc43)s2)cc(OC)c1OC | -46.5% (active) | -47.7% (active) | -65.9% (active) | -77.6% (active) | -69.4% (active) | -5.44% (active) | -57.6% (active) | 3.33% (active) | -85.3% (active) | -18.7% (active) | -0.515% (active) | -50.7% (active) | -63.8% (active) | -79.8% (active) | -61.5% (active) | 2.95% (active) | 2.6% (active) | -25.1% (active) | -59.3% (active) | -19.9% (active) |
| C#C[C@]1(O)CC[C@H]2[C@@H]3CC=C4c5sc(Nc6ccc(C(F)(F)F)cn6)nc5CC[C@]4(C)[C@H]3CC[C@@]21C | 16.2% | 13.7% | 10.9% | -35.8% (active) | 7.15% (active) | -87% (active) | 8.36% (active) | 7.48% (active) | -45.3% (active) | -21.4% (active) | -34.8% (active) | -31.8% (active) | 28.5% | -82.9% (active) | -98.5% (active) | -8.2% (active) | 1.07% (active) | -6.6% (active) | -4.49% (active) | 4.25% (active) |
| COc1ccccc1-n1cc(C#N)c(N)c1C(=O)c1ccc(Cl)cc1Cl | 34.5% | 48% | 38.2% | 12.5% | 41.9% | 19.6% | 35.4% | 12.5% | -0.792% (active) | 20.4% | 24.4% | -14.7% (active) | -22.8% (active) | 16.6% | 39.5% | 20.3% | 11.5% | 14.7% | 14.9% | 15.8% |
| COc1cc(-c2nc3ccc(C)cc3[nH]2)ccc1OCc1nnc(-c2ccccc2Br)o1 | 65.3% | 87.3% | 73.7% | 72.8% | 65.1% | 72.8% | 80.7% | 55.8% | 24.4% | 71.2% | 36.4% | 20% | 112% | 57.7% | 71.8% | 41.2% | 59.1% | 30.1% | 75.1% | 61.6% |
| CCOC(=O)c1ccc(NC(=O)CSC(CC(=O)c2sc(Nc3ccccn3)nc2C)c2ccccc2F)cc1 (centres undefined) | 4.65% (active) | 17.5% | 3.54% (active) | -40.7% (active) | 1.12% (active) | -34.1% (active) | 1.39% (active) | 5.79% (active) | -27.3% (active) | 0.872% (active) | -42% (active) | -28.3% (active) | -3.07% (active) | -70.4% (active) | -76.8% (active) | 11.5% | 4.27% (active) | -14.2% (active) | 5.92% (active) | 3.8% (active) |
| O=C(c1ccc(Cl)cc1)C(c1c[nH]c2ccccc12)c1c[nH]c2ccccc12 | -50.8% (active) | 38.1% | 16% | -53.5% (active) | 4.91% (active) | -87.9% (active) | -91.7% (active) | 0.546% (active) | -94.2% (active) | -71% (active) | -63.9% (active) | -71.1% (active) | 31.9% | -89.1% (active) | -85.1% (active) | -1.68% (active) | -12.2% (active) | -27.9% (active) | 57.2% | -71.1% (active) |
| O=C(c1ccccc1)c1ccc2nc(-c3ccccc3Br)[nH]c2c1 | -27.8% (active) | -96.2% (active) | -46.6% (active) | -22.4% (active) | -57.9% (active) | -75.5% (active) | -76% (active) | -3.28% (active) | -96.1% (active) | -70.1% (active) | -37.7% (active) | -71.3% (active) | -41.9% (active) | -94.7% (active) | -94.6% (active) | -15.3% (active) | -22.8% (active) | -17.9% (active) | 24% | -57.2% (active) |
| C#C[C@]1(O)CC[C@H]2[C@@H]3CC=C4c5sc(Nc6cc(C)cc(C)n6)nc5CC[C@]4(C)[C@H]3CC[C@@]21C | 13.8% | 14.7% | 6.05% (active) | -34.3% (active) | 9.23% (active) | -95.5% (active) | 12.9% | 4.71% (active) | -66% (active) | -42.1% (active) | -69.5% (active) | -74.2% (active) | 33.9% | -58.9% (active) | -96% (active) | 1.29% (active) | 3.1% (active) | -16% (active) | -62.4% (active) | -39.3% (active) |
| COc1ccc(C2OC[C@@]3(C)C4CC[C@]5(C)C(CC=C6C7CC(C)(C)CC[C@]7(C(=O)O)CC[C@]65C)[C@@]4(C)C[C@@H](O)[C@@H]3O2)cc1 (some centres undefined) | 84.5% | 83.5% | 95.5% | 69.1% | 39% | 78.8% | 76.3% | 44% | 95.7% | 96.8% | 56% | 70.8% | 97% | 50.7% | 70.8% | 47.2% | 54.7% | 40.3% | 132% | 75.9% |
| O=C1NC(=S)S/C1=C\c1cn(-c2ccccc2)nc1-c1ccc([N+](=O)[O-])cc1 | 13.2% | 30.5% | 19.4% | 9.76% (active) | 15.2% | 11.7% | 36.9% | 16.5% | 21% | 20.5% | 10.4% | 15.1% | 34.5% | 9.35% (active) | 29.1% | 17% | 24.5% | 2.45% (active) | 6% (active) | -8.61% (active) |
| Cc1ccc2c(c1)C(=O)/C(=C/c1c[nH]c3ccccc13)S2 | 40.8% | 72.2% | 47.4% | 33.6% | 64.6% | 67.8% | 78.2% | 19% | 48.1% | 64.2% | 29.5% | 55.6% | 41.1% | 22.7% | 19.1% | 32% | 27.1% | 32.3% | 84.4% | – |
| O=C(Nc1ccc(OCc2ccc(Cl)cc2)cc1)Nc1ccc(Cl)c(C(F)(F)F)c1 | 6.46% (active) | 25.9% | 19.5% | 7.92% (active) | 16.2% | -80.6% (active) | 26.6% | 7.62% (active) | 7.92% (active) | 12.5% | 9.07% (active) | 8.31% (active) | 28% | 6.47% (active) | -72.5% (active) | 9.92% (active) | 2.46% (active) | -9.46% (active) | -18.9% (active) | -15.2% (active) |
